Screening data as filed in PubChem BioAssay.
The list is not random: actives were taken first. Their share in the collection is about 8.1%.
RORg inh – inhibitors of mouse ROR gamma transcriptional activity; 310,000 compounds, 5.4% hits; P51450; Potency, µM (doses to about 53.6 µM), without a hit: at the top dose activity change, negative = inhibition, most hits filed as inhibitors; Drosophila S2 Gal4-RORgamma UAS-luciferase reporter, 20 h; note: % is set by controls: 0 for no effect and ±100 for the full control effect; nearly all actives have a fitted effect of over 60% in size
Target sequence (P51450 whole entry, looked up, the tested form may be a part): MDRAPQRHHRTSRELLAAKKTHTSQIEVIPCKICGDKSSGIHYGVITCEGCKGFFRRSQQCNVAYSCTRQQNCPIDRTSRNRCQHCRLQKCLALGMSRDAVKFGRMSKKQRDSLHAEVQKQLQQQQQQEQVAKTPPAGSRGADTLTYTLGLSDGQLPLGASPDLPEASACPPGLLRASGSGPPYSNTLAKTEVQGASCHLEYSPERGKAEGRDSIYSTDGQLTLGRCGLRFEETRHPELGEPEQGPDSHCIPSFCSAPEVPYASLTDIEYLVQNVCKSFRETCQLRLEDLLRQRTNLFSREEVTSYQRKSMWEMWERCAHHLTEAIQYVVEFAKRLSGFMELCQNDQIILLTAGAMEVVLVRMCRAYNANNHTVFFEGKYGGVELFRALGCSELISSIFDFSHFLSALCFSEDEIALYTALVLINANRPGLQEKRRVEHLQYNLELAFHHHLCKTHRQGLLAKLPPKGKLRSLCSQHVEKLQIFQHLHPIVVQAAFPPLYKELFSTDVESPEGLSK
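Schneider cells (Drosophila), stable Gal4 DBD–ROR gamma + UAS-luc; 1 hr cmpd preincubation; Cu2+ induction 700 uM final; 20 hr ambient; luminescence.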
Sfp PPTase inh – inhibitors of Bacillus subtilis Sfp phosphopantetheinyl transferase | Q9F4F7 | Biochemical Sfp PPTase activity, qHTS | Potency, µM, for the others: largest response in the series, negative = inhibition, actives largely listed as inhibitors | 310,000 compounds, 3.5% hits | AID 1490;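 note: the enzyme is Sfp with the accession as filed and its product quenches rhodamine fluorescence; 0% = enzyme reaction without inhibitor and -100% = no enzyme wells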
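Fluorescence-quenching assay with 15 nM Sfp, 5 uM rhodamine-CoA and 12.5 uM BHQ-2-labelled ybbR peptide in pH 7.6 Hepes/MgCl2 buffer. Enzyme was pre-incubated with compound for 15 min at room temperature. Rate was taken from the 30-min fluorescence change (525/598 nm).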
Epigenetic reg – epigenetic control regulation, reporter derepression | Potency, µM (series often up to 53.9 µM), without a hit: at the highest dose GFP activation, usual class: activators | murine LDR cells, GFP reporter derepression, 30 h | 280,000 compounds, 0.2% hits; note: % of control where 0% means no effect; nearly all actives have a fitted effect of over 60% in size
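Derepression of a silenced CMV-GFP reporter in murine LDR cells is scored by enumerating GFP-positive cells with a laser-scanning microplate cytometer after 30 hours of treatment at 37 C.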
ClpP mod – qHTS Assay for Activators of ClpP; ATP-dependent Clp protease proteolytic subunit (Bacillus subtilis (strain 168)), P80244; purified B. subtilis ClpP, FRET peptide cleavage, 20 min; Potency, µM (highest dose often 57.5 µM), for the others: at the top dose activity change, negative = active; 340,000 compounds, 1.9% hits; AID 651965, 2013; active = well fitted falling curve with a large enough effect; inconclusive = small, poorly fitted or top-dose-only effect; inactive = no such curve, though single readings can be large or run the other way; note: the source files actives as falling curves though it sought activators and does not explain the sign; nearly all actives have a fitted effect of over 65% in size
Target sequence (P80244 whole entry, looked up): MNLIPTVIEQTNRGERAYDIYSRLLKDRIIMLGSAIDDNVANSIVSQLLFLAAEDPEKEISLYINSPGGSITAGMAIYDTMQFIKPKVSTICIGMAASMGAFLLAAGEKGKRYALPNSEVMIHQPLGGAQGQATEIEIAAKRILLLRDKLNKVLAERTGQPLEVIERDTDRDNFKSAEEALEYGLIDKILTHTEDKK
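FRET quenching reversal measured ClpP activation: 10 microg/mL B. subtilis ClpP at pH 8 with the FRET-FV decapeptide, read at 430 nm after 320 nm excitation. The 20-min minus 0-min signal was scaled between DMSO/no-enzyme wells and ADEP (5.8 microM final).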
PINK1 modulator – PINK1 expression modulation; Potency, µM (top dose mostly 76.6 µM), for the others: at the highest dose activation (PINK1 increase), actives largely listed as activators; PINK1 immunofluorescence, high-content cytometry, 24 h; AID 624263; 410,000 compounds, 0.2% hits; active = well fitted activation curve with a large enough effect; inconclusive = small, poorly fitted or top-dose-only effect; cell line not stated here; note: % of control where 0% means no effect; nearly all actives have a fitted effect of over 65% in size
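Stable cell line, 250 cells/well, 12 h attachment; compounds pinned at 5 concentrations, 24 h; CCCP control. Fixed with nuclear dye, primary antibodies 12 h at 10 degrees C, secondary plus cell stain; laser-scanning cytometer read.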
VP16 counter – counter-screen for ROR gamma inhibitors: Gal4-VP16 reporter. AID 2546. 310,000 compounds, 3.5% hits. Potency, µM (titrated, usually from 53.6 µM), inactives show top-dose activity, negative = inhibition, hits mostly inhibitors. Drosophila S2 Gal4-VP16 UAS-luciferase, luminescence, 20 h;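 note: Gal4-VP16 expression switched on by copper sulfate through the metallothionein promoter; % is set by controls: 0 for no effect and ±100 for the full control effect; nearly all actives have a fitted effect of over 50% in size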
* = called active by the depositor; ? = inconclusive; · = no result given; [ ] = dose if it differs, or a comment. Unless noted, calls come from the whole dose curve; as a rule, active = well fitted curve in the direction sought with a large enough effect; inconclusive = small, poorly fitted or top-dose-only effect, or another doubt; inactive = no such curve, though single readings can be large; an effect the other way counts as inactive or inconclusive. Potency is the fitted concentration of half-maximal effect.

SMILES | RORg inh | Sfp PPTase inh | Epigenetic reg | ClpP mod | PINK1 modulator | VP16 counter
Cc1nc2ccc(-c3nc4cc(N)ccc4o3)cc2[nH]1 | 16µM* | -2% | -1% | -12% | -5% | ?
Fc1ccc(-c2ncc3ccccn23)cc1 | -39% | -21% | 4% | -9% | 3% | -19%
CCOc1ccc(CCN2C(=O)C3C4C=CC(C4)C3C2=O)cc1OCC (stereo not drawn) | ? | 13% | 0% | -4% | -2% | -3%
Nc1ccc(-c2cc3ccccc3[nH]2)cc1 | · | · | · | 4% | 0% | ·
COC(=O)c1ccccc1N(Cc1ccccc1)S(C)(=O)=O | 17% | 14% | 0% | 25µM* | 0% | 0%
O=C(NCC1Cc2cccc(-c3cncnc3)c2O1)C1CC1 (stereo not drawn) | · | · | · | · | -1% | ·
Cc1ccc(N2CN(Cc3ccco3)CNC2=S)cc1 | 11µM* | 20% | 7% | · | 1% | ?
c1ccc2sc(-c3ccc4c(c3)OCO4)nc2c1 | ? | -5% | 1% | 2% | 0% | 2.2µM*
O=C(Nc1nc2ccccc2n1CCN1CCCCC1)C1CCCCC1 | 2µM* | 18% | -1% | -1% | 5% | 7.1µM*
Cc1cc2nc(CS)[nH]c2cc1C | -28% | 40µM* | 0% | -1% | 1% | 5%
COc1ccc(NC(=S)N/N=C2\CC(C)(C)Oc3ccc(OC)cc32)cc1 | 1.4µM* | -5% | 1% | -27% | 7% | 2µM*
O=C1NC[C@H](c2ccccc2)N1 | -8% | -13% | -1% | · | · | -3%
COc1cccc(/C=N/NC(=O)CNC(=O)c2cccnc2)c1O | 18µM* | 13% | · | · | 2% | -24%
CCN(CC)CCOc1cccc(C(C)C)c1 | -14% | -6% | -1% | -1% | -1% | 6%
Nc1ccc2nc(-c3cccnc3)[nH]c2c1 | 31% | 7% | 0% | 1% | 4% | 7%
COc1ccnc(NCc2cccnc2)c1C#N | 1% | 19% | -2% | 32µM* | 7%[38.3 µM] | 1%
O=S(=O)(NNc1cccc(Cl)n1)c1ccc(Cl)cc1 | · | 40µM* | · | -4% | 1% | ·
COCCNC(=O)c1c[nH]c2ccc(S(=O)(=O)N3CCC4(CC3)OCCO4)cc2c1=O | -15% | 27% | -2% | 20µM* | 0% | -1%
COC(=O)c1c(NC(=O)CN2CCC3(O)CCCCC3C2c2ccc(F)cc2)sc(C)c1C (stereo not drawn) | 43% | -20% | -1% | -20% | 7% | -8%
Cc1ccc(CN2CCSc3ccc(C(=O)NCCc4ccccc4)cc32)cc1 | · | · | 3% | -27% | 0% | ·
CN1C(=O)/C(=C/c2cc3c(cc2Br)OCO3)NC1=S | 4.5µM* | 5% | 8% | · | -2% | ?
Cc1ccc(Cn2ccc(=O)c(OCc3c(Cl)cccc3Cl)c2C)cc1 | ? | 18µM* | -2% | -2% | -1% | ?
CN(C)c1ccc(/C=C/c2c(Br)cnc3ccccc23)cc1 | · | · | · | 1% | 2% | ·
Nc1ccc(-c2c3ccc(=O)cc-3oc3cc(O)ccc23)cc1C(=O)O | 13% | -11% | · | · | 7% | -3%
Cc1ccc(NC(=O)C(Cc2ccccc2)NS(=O)(=O)c2cccc3nsnc23)c(C)c1 (stereo not drawn) | · | · | 2% | -1% | 1% | ·
SMILES | RORg inh | Sfp PPTase inh | Epigenetic reg | ClpP mod | PINK1 modulator | VP16 counter
CC1CCCN(c2ccc([N+](=O)[O-])s2)C1 (stereo not drawn) | 16% | 50µM* | -1% | 0% | -2% | -3%
O=C(NCc1c(F)cccc1F)c1cc(COc2c(F)cccc2F)on1 | -5% | 8% | 2% | · | 1% | 9%
O=C(CN1CCN(Cc2ccccc2Cl)CC1)N/N=C/C=C/c1ccccc1[N+](=O)[O-] | ? | 8% | 1% | -1% | -2% | ?
Cc1cccc(NC(=O)C(NS(=O)(=O)c2ccc3c(c2)oc(=O)n3C)C(C)C)c1 (stereo not drawn) | · | · | -1% | -1% | 0% | ·
Cc1ccc(-n2nc(C)c3c(C)cc(=O)n(CC(=O)Nc4cc(Cl)ccc4C)c32)cc1 | · | · | 2% | -4% | 0% | ·
Cc1cccc(N(Cc2cc3ccc(C)cc3[nH]c2=O)C(=O)c2ccco2)c1 | ? | 22µM* | 4% | -24% | 1% | -3%
Cc1cccc(NC(=S)N(CCCN2CCOCC2)C(C)c2cc3ccccc3o2)c1 (stereo not drawn) | 13µM* | 13% | 0% | 0% | 0% | -2%[10 µM]
C=CCN1CC[C@@H](O)C(=C)S1(=O)=O | · | · | · | 0% | · | ·
CCN(CC)CCC(c1ccc(OC)cc1)c1c(OC)cc(OC)c2c(C)cc(=O)oc12 (stereo not drawn) | -17% | -19% | · | · | · | -16%
CO/N=C(\C(=O)N[C@@H]1C(=O)N2C(C(=O)O)=C(COC(C)=O)CS[C@H]12)c1csc(N)n1 | -13% | ? | 1% | · | · | -5%
S=C1NCN(Cc2cccnc2)CN1Cc1ccccc1 | ? | -11% | 1% | -3% | 5% | 4%
COc1ccccc1NC(=S)NC1CCCCC1 | 4.5µM* | -20% | -2% | -1% | 0% | 20µM*
CS(=O)(=O)OCC(O)C(O)COS(C)(=O)=O (stereo not drawn) | 9% | 2% | · | · | · | 0%
CCc1ccc2nc3nc(C)cc(C)c3c(N)c2c1 | -23% | 4% | -2% | 11µM* | · | -27%
CN(C)Cc1cc(O)c(CN(C)C)cc1O | -19% | 25µM* | 0% | -19% | 0% | -1%
Cc1ccc(NC(=O)Nc2cccnc2)cc1NC(=O)Nc1cccnc1 | -20% | -12% | 2% | -1% | -1% | -11%
CCN(CC(=O)NCc1cccs1)C(=O)c1cc(S(=O)(=O)N2CCOCC2)ccc1C | 3% | 8% | 3% | -10% | 2% | 4%[0.365 µM]
COc1ccc(O)c(CN2CCC3(CCC(CNC(=O)C4CCCO4)O3)CC2)c1 (stereo not drawn) | · | · | · | · | -1% | ·
CCNc1nc(CN2CCCCC2)nc2scc(-c3ccccc3)c12 | 16µM* | 5% | 0% | · | 6% | ?
COc1cc(-c2nc3ccc4ccccc4c3c3c2CCC3)cc(OC)c1O | -7% | -14% | 1% | -1% | -2% | ?
O=C([C@@H]1C[C@@H](Sc2nc3ccccc3[nH]2)CN1Cc1ccc(C(F)(F)F)cc1)N1CCN(c2ccccc2F)CC1 | · | · | · | · | 2% | ·
COc1cc2nc(SCC(=O)Nc3cccc(C)c3)n3nc(-c4ccccc4)nc3c2cc1OC | · | · | 1% | -6% | 1% | ·
